Source: the OligoGym collection
Note: reference of the scale not given here.

Each sequence was assayed against STRADB (assay: pooled miR-30 sensor sort-seq; sequence = guide strand). Conditions: shRNA.
TTCTACTTGGAGCTCATAGTGA showed a sensor-assay potency score (higher = more potent) of -0.852. TTACTGTGTGAGTTCCACTGGA showed a sensor-assay potency score (higher = more potent) of 0.572. In the case of ATCTTGTTGCAAACAGAGCTGT, the sensor-assay potency score (higher = more potent) is reported as -0.583. For TACTGTGTGAGTTCCACTGGAG, the sensor-assay potency score (higher = more potent) was 0.0726. For TAATCGGTCACTATTTACTGTG, the sensor-assay potency score (higher = more potent) was -0.781. TTGCAAACAGAGCTGTACCAAG gave a sensor-assay potency score (higher = more potent) of -0.672. TTCTGTAACAGCATCTGAGTTC gave a sensor-assay potency score (higher = more potent) of -0.403. Work on TAGATTAGTAATTCTGATGTTT yielded a sensor-assay potency score (higher = more potent) of 0.0372.

What follows are sequences tested against STRBP in the same assay as above. Conditions: shRNA.
In the case of TTCTTCTCCAATTCGTCCCTAA, the sensor-assay potency score (higher = more potent) is reported as 0.053. In the case of TTGATATTTCTCTTCTGTGAGT, the sensor-assay potency score (higher = more potent) is reported as -0.566. TTACTATCCAGAATTTTCCTTA showed a sensor-assay potency score (higher = more potent) of 0.368. TAAAACTTAAACTTTGAACTGC was tested, and the sensor-assay potency score (higher = more potent) was 0.571. For TTTGAGACTCTATACATCCTTC, the sensor-assay potency score (higher = more potent) was -0.328. TTGAGTTTGAAGACACTGTTTC was tested, and the sensor-assay potency score (higher = more potent) was -0.227. TAACAGAACCATTCTCTTGGGT showed a sensor-assay potency score (higher = more potent) of 0.367. With TTTCGTTTCATCTTCTTGTTGG the sensor-assay potency score (higher = more potent) was 0.788. For TTACACATGATTTTAATCCATT, the sensor-assay potency score (higher = more potent) was -0.986. Sequence TTTGACTGTATTTAACAGGGTC has a sensor-assay potency score (higher = more potent) of 0.301.

What follows are sequences tested against STUB1 in the same assay as above. Conditions: shRNA.
TTGCCACACAGGTAGTCGGGGA showed a sensor-assay potency score (higher = more potent) of -0.252. For TTGAGCTCCTGCGCGCTCGGGC, the sensor-assay potency score (higher = more potent) was -0.67. For TTGCGGTCGTAGGTGATGCCAC, the sensor-assay potency score (higher = more potent) was -0.555. Sequence TTCAGGTAGCACAAGGCCCGGT has a sensor-assay potency score (higher = more potent) of -0.567. For TTCGCGATTCGAAGAGCGCTGG, the sensor-assay potency score (higher = more potent) was -0.358. Work on TTCCTCTTCTCATCCACCTGAG yielded a sensor-assay potency score (higher = more potent) of -0.167. Sequence ATAGCTCTCCATCTCCAGCTGG has a sensor-assay potency score (higher = more potent) of -0.665. TTATTACACAGATAGTGGCGGC showed a sensor-assay potency score (higher = more potent) of 0.272. Work on TGCTCCTCGATGTCCTTGCGGT yielded a sensor-assay potency score (higher = more potent) of -0.704. TAGCTCTCCATCTCCAGCTGGC was tested, and the sensor-assay potency score (higher = more potent) was -0.433. In the case of TAATACACGGCCACCAGCGGGT, the sensor-assay potency score (higher = more potent) is reported as -0.893. TTCCAGCGCTTCTTCTTCGCGA showed a sensor-assay potency score (higher = more potent) of -0.702.

What follows are sequences tested against STX12 in the same assay as above. Conditions: shRNA.
Sequence TTTTTGTCTAAAACTATGCATG has a sensor-assay potency score (higher = more potent) of -0.984. TAGCTTGCTTGAGTCCTGCTTA showed a sensor-assay potency score (higher = more potent) of -0.146. TCTGATAGTAAGCAGCTCGCTG was tested, and the sensor-assay potency score (higher = more potent) was -0.759. Sequence TTTAATAAGTTCCAAATCCTGC has a sensor-assay potency score (higher = more potent) of -0.773. Work on TTTTCCTGTAGCTTGCTTGAGT yielded a sensor-assay potency score (higher = more potent) of 0.00107. In the case of TACCCTTCTCTGCACAGCCTGG, the sensor-assay potency score (higher = more potent) is reported as -1.07. TTGAGTCCTGCTTAGTTCCTAG was tested, and the sensor-assay potency score (higher = more potent) was -0.155. With TAACTGTTGCAGATTTTCCTGT the sensor-assay potency score (higher = more potent) was 0.412. Work on TTGTGGAGTGTTGTAACTGTTG yielded a sensor-assay potency score (higher = more potent) of -1.19. AAATATCTGATTGACATCCAAA gave a sensor-assay potency score (higher = more potent) of -1.28.
